PubChem BioAssay (NCATS)
Inconclusive results are not listed. Calls of active or inactive are those of the source. Calls follow the shape of the dose curve; as a rule, active = well fitted cell-killing curve with a large enough effect; inconclusive = small, poorly fitted or top-dose-only effect, or effect the other way; inactive = no such curve, though single readings can be large or run the other way.

Experiment: Quantitative High-Throughput drug screen in 47 multiple myeloma cell lines against the NCATS MIPE library collection: MOLP8_DSMZ cell viability assay (AID 1918977); also: nearly all actives have a fitted effect of over 45% in size
Details: MOLP8 myeloma viability, CellTiter-Glo ATP luminescence, 48 h; series mostly up to 45.8 µM; viability (% of control): at the top concentration
Excerpt: PI: Beverly A. Mock Ph.D.
Laboratory of Cancer Biology and Genetics,
Center for Cancer Research, National Cancer Institute,
National Institute of Health, Bethesda, Maryland
Drug resistance and disease progression are common in multiple myeloma (MM) patients, underscoring the need for new therapeutic combinations. […] We hypothesized that effective combinations would reduce MYC expression and enhance p16 activity. […] These preclinical data identify potentially useful drug combinations for evaluation in drug-resistant MM and reveal potential mechanisms of combined drug sensitivity.
Described herein is the primary MIPE qHTS used to cherrypick compounds. Validated compounds were then further tested for potential synergistic activiy.
[1] Peat TJ, Gaikwad SM, Dubois W, Gyabaah-Kessie N, Zhang S, Gorjifard S, Phyo Z, Andres M, Hughitt VK, Simpson RM, Miller MA, Girvin AT, Taylor A, Williams D, D'Antonio N, Zhang Y, Rajagopalan A, Flietner E, Wilson K, Zhang X, Shinn P, Klumpp-Thomas C, McKnight C, Itkin Z, Chen L, Kazandijian D, Zhang J, Michalowski AM, Simmons JK, Keats J, Thomas CJ, Mock BA. Drug combinations identified by high-throughput screening promote cell cycle transition and upregulate Smad pathways in myeloma. Cancer Lett. 2023 Aug 1;568:216284. doi: 10.1016/j.canlet.2023.216284. Epub 2023 Jun 24. PMID: 37356470; PMCID: PMC10408729.
SEQUENCE No. (e.g., 1, 2, 3, etc.); […] (e.g., Cells, Incubation, Reagent, etc.); VALUE and DESCRIPTION.
1; Cells; 5 uL; white, solid bottom 1536-well Greiner assay plate.
2; Compounds; 23 nL; Kalypsis pin tool (Wako USA) equipped with a 1536-well pin head to transfer to the assay plates.
3; Incubation; 48 hours; 37C incubation.
4; Reagent;5uL; CellTiter Glo (Promega).
5; Detector; 425V; Luminescence; Viewlux PerkinElmer.
NOTES (numbers refer to Sequence numbers above)
1. The cell-based screening methods employed in this study were like those previously published. Briefly, the corresponding myeloma cell lines were screened in 1,536-well plates with 500 cells, 5-uL per well for inhibition of cell viability (assessed by measuring ATP levels with CellTiterGlo).
2. NCATS MIPE 4.0 library of approved and investigational drugs were added using the Kalypsis pin tool. Wells treated with DMSO only for 100% viability and media only for 0% viability were used as controls.
3. The assay plates were covered and incubated for 48 hours in a 37C, 5% CO2 incubator with controlled humidity.
4. After 48 hours, CellTilter-GloTM luminescent substrate mix (Promega) reagent was added to the assay plate and plates we incubated for 5 min at room temperature.
5. Signal was measured as median relative luminescence units on a ViewLux (PerkinElmer) multiplate reader.
[1] Heske CM, Davis MI, Baumgart JT, Wilson K, Gormally MV, Chen L, Zhang X, Ceribelli M, Duveau DY, Guha R, Ferrer M, Arnaldez FI, Ji J, Tran HL, Zhang Y, Mendoza A, Helman LJ, Thomas CJ. Matrix Screen Identifies Synergistic Combination of PARP Inhibitors and Nicotinamide Phosphoribosyltransferase (NAMPT) Inhibitors in Ewing Sarcoma. Clin Cancer Res. 2017 Dec 1;23(23):7301-7311. doi: 10.1158/1078-0432.CCR-17-1121. Epub 2017 Sep 12. PMID: 28899971; PMCID: PMC6636827.
Potency is read from the fitted curve at half-maximal effect.

Row | SMILES | viability (% of control) | Potency
1 | Cn1cc(C2=C(c3cn(C4CCN(Cc5ccccn5)CC4)c4ccccc34)C(=O)NC2=O)c2ccccc21 | 71.4% (inactive) | –
2 | COC[C@H]1OC(=O)c2coc3c2[C@@]1(C)C1=C(C3=O)C2CCC(=O)[C@@]2(C)C[C@H]1OC(C)=O (stereo partly drawn) | – | 1.32 µM (active)
3 | O=c1[nH]c2ccccc2n1CCCN1CCC(n2c(=O)[nH]c3cc(Cl)ccc32)CC1 | 121% (inactive) | –
4 | C[C@@H]1[C@@H](C(=O)C[C@H]2O[C@@H]3O[C@]4(C)CC[C@@H]5[C@H](C)CC[C@@H]([C@H]2C)[C@@]35OO4)O[C@@H]2O[C@]3(C)CC[C@H]4[C@H](C)CC[C@@H]1[C@@]24OO3 | – | 0.526 µM (active)
5 | CNCC(O)c1ccc(O)cc1 (stereo not drawn) | 112% (inactive) | –
6 | COC[C@@H](NC(C)=O)C(=O)NCc1ccccc1 | 90.8% (inactive) | –
7 | CC(C)CC(N(C)C)C1(c2ccc(Cl)cc2)CCC1 (stereo not drawn) | 78.7% (inactive) | –
8 | Cn1c(CCCC(=O)O)nc2cc(N(CCCl)CCCl)ccc21 | – | 3.32 µM (active)
9 | COc1ccc(C(=O)c2c(C)n(CCN3CCOCC3)c3ccccc23)cc1 | 95.5% (inactive) | –
10 | O=P1(NCCCl)OCCCN1CCCl (stereo not drawn) | 60.1% (inactive) | –
11 | COC1(CS(=O)c2ccccc2)CCN(CCc2c[nH]c3ccc(F)cc23)CC1 (stereo not drawn) | 65.3% (inactive) | –
12 | N[C@@H](Cc1ccc(N(CCCl)CCCl)cc1)C(=O)O | – | 5.9 µM (active)
13 | COc1ccc(C(CN(C)C)C2(O)CCCCC2)cc1 (stereo not drawn) | 76.9% (inactive) | –
14 | C[C@@H]1[C@@H](CC(C[C@H]2O[C@@H]3O[C@]4(C)CC[C@@H]5[C@H](C)CC[C@@H]([C@H]2C)[C@@]35OO4)C[S+](=O)([O-])c2ccc(COC(=O)N(C)C)cc2)O[C@@H]2O[C@]3(C)CC[C@H]4[C@H](C)CC[C@@H]1[C@@]24OO3 (stereo partly drawn) | – | 0.187 µM (active)
15 | CC1=C2C[C@@H]3[C@@H](CC=C4C[C@@H](O)CC[C@@]43C)[C@@H]2CC[C@]12O[C@H]1C[C@H](C)CN[C@H]1[C@H]2C | 91.1% (inactive) | –
16 | CN(C)CCc1ccc(O)cc1 | 131% (inactive) | –
17 | CN(C)[C@@H]1C(=O)C(C(N)=O)=C(O)[C@@]2(O)C(=O)C3=C(O)c4c(O)cccc4[C@@](C)(O)[C@H]3C[C@@H]12 | 95.2% (inactive) | –
18 | CCCC(C)(COC(N)=O)COC(=O)NC(C)C (stereo not drawn) | 95.6% (inactive) | –
